# Many of the other results were omitted from the sample, so the strongest signals are more common in it than they were.
# B1: SspB A3vp1 (Streptococcus gordonii), Q54186 (protein)
# chain: MTNEADYQAKLAAYQTELARVQKANADAKATYEKAVEDNKAKNAAIKAENEEIKQRNAVAKTDYEAKLAKYEADLAKYKKEFAAYTAALAEAESKKKQDGYLSEPRSQSLNFKSEPNAIRTIDSSVHQYGQQELDALVKSWGISPTNPDRKKSRAYSYFNAINSNNTYAKLVLEKDKPVDVTYTGLKNSSFNGKKISKVVYTYTLKETGFNDGTKMTMFASSDPTVTAWYNDYFTSTNINVKVKFYDEEGQLMNLTGGLVNFSSLNRGNGSGAIDKDAIESVRNFNGRYIPISGSSIKIHENNSAYADSSNAEKSLGARWNTSEWDTTSSPNNWYGAIVGEITQSEISFNMASSKSGNIWFAFNSNINAIGVPTKPVAPTAPTQPMYETEKPLEPAPVAPSYENEPTPPVKTPDQPEPSKPAAALEHHHHHH
# Assays:
# Experiment in all cases: glycan array binding signal (z-score within array); higher = stronger binding
# Settings in all cases: glycan notation: IUPAC condensed, linker removed
# [1] = biological target: Fuc(a1-2)Gal(b1-3)GlcNAc(b1-2)Man(a1-3)[Fuc(a1-2)Gal(b1-3)GlcNAc(b1-2)Man(a1-6)]Man(b1-4)GlcNAc(b1-4)GlcNAc
# Summary of the method: (§1)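 Glycan array data were curated from 3228 arrays in the Consortium for Functional Glycomics database and kept only where the protein sequence was available. Glycan names were converted to IUPAC-condensed notation, and columns mapping to the same glycan were averaged. The binding signal is a within-array Z-score, averaged across arrays of the same protein sequence at different concentrations or buffers and across linkers. Negative Z-scores can be read as non-binding.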
# [2] = biological target: Fuc(a1-2)Gal(b1-4)GlcNAc(b1-2)Man(a1-3)[Fuc(a1-2)Gal(b1-4)GlcNAc(b1-2)Man(a1-6)]Man(b1-4)GlcNAc(b1-4)[Fuc(a1-6)]GlcNAc
# Summary of the method: as §1
# [3] = biological target: Fuc(a1-2)[Gal(a1-3)]Gal(b1-3)GlcNAc(b1-3)GalNAc
# Summary of the method: as §1
# [4] = biological target: Fuc(a1-2)[GalNAc(a1-3)]Gal(b1-4)GlcNAc
# Summary of the method: as §1
# [5] = biological target: Fuc(a1-2)[GalNAc(a1-3)]Gal(b1-4)GlcNAc(b1-2)Man(a1-3)[Fuc(a1-2)[GalNAc(a1-3)]Gal(b1-4)GlcNAc(b1-2)Man(a1-6)]Man(b1-4)GlcNAc(b1-4)[Fuc(a1-6)]GlcNAc
# Summary of the method: as §1
# [6] = biological target: Fuc(a1-2)[GalNAc(a1-3)]Gal(b1-4)[Fuc(a1-3)]GlcNAc(b1-3)GalNAc
# Summary of the method: as §1
# [7] = biological target: Fuc(a1-2)[GalNAc(b1-3)]Gal
# Summary of the method: as §1
# [8] = biological target: Fuc(a1-3)[Gal(b1-4)]GlcNAc(b1-2)Man(a1-3)[Fuc(a1-3)[Gal(b1-4)]GlcNAc(b1-2)Man(a1-6)]Man(b1-4)GlcNAc(b1-4)GlcNAc
# Summary of the method: as §1
# [9] = biological target: Gal(a1-3)Gal(b1-4)GlcNAc(b1-2)Man(a1-3)[Gal(a1-3)Gal(b1-4)GlcNAc(b1-2)Man(a1-6)]Man(b1-4)GlcNAc(b1-4)GlcNAc
# Summary of the method: as §1
# [10] = biological target: Gal(a1-3)Gal(b1-4)GlcNAc(b1-6)GalNAc
# Summary of the method: as §1
# [11] = biological target: Gal(a1-3)GalNAc
# Summary of the method: as §1
# [12] = biological target: Gal(a1-4)Gal(b1-4)GlcNAc
# Summary of the method: as §1
# [13] = biological target: Gal(b1-3)GlcNAc
# Summary of the method: as §1
# [14] = biological target: Gal(b1-3)GlcNAc(b1-2)[Gal(b1-3)GlcNAc(b1-6)]Man(a1-6)[Gal(b1-3)GlcNAc(b1-2)Man(a1-3)]Man(b1-4)GlcNAc(b1-4)GlcNAc
# Summary of the method: as §1
# [15] = biological target: Gal(b1-3)GlcNAc(b1-6)[Gal(b1-3)]GalNAc
# Summary of the method: as §1
# [16] = biological target: Gal(b1-3)[Fuc(a1-4)]GlcNAc(b1-2)Man(a1-3)[Gal(b1-3)[Fuc(a1-4)]GlcNAc(b1-2)Man(a1-6)]Man(b1-4)GlcNAc(b1-4)[Fuc(a1-6)]GlcNAc
# Summary of the method: as §1
# [17] = biological target: Gal(b1-3)[Neu5Ac(a2-6)]GlcNAc(b1-4)Gal(b1-4)Glc
# Summary of the method: as §1
# [18] = biological target: Gal(b1-4)Gal
# Summary of the method: as §1
# [19] = biological target: Gal(b1-4)GlcNAc(a1-6)Gal(b1-4)GlcNAc
# Summary of the method: as §1
# [20] = biological target: Gal(b1-4)GlcNAc(b1-2)Man(a1-3)Man(b1-4)GlcNAc(b1-4)GlcNAc
# Summary of the method: as §1
# [21] = biological target: Gal(b1-4)GlcNAc(b1-2)Man(a1-3)[Gal(b1-4)GlcNAc(b1-2)Man(a1-6)][Gal(b1-4)GlcNAc(b1-4)]Man(b1-4)GlcNAc(b1-4)[Fuc(a1-6)]GlcNAc
# Summary of the method: as §1
# [22] = biological target: Gal(b1-4)GlcNAc(b1-2)[Gal(b1-4)GlcNAc(b1-6)]Man(a1-6)[GlcNAc(b1-4)][Gal(b1-4)GlcNAc(b1-2)Man(a1-3)]Man(b1-4)GlcNAc(b1-4)GlcNAc
# Summary of the method: as §1
# [23] = biological target: Gal(b1-4)GlcNAc(b1-3)Gal(b1-4)GlcNAc(b1-2)[Gal(b1-4)GlcNAc(b1-3)Gal(b1-4)GlcNAc(b1-6)]Man(a1-6)[Gal(b1-4)GlcNAc(b1-3)Gal(b1-4)GlcNAc(b1-2)Man(a1-3)]Man(b1-4)GlcNAc(b1-4)GlcNAc
# Summary of the method: as §1
# [24] = biological target: Gal(b1-4)GlcNAc(b1-3)Gal(b1-4)GlcNAc(b1-2)[Gal(b1-4)GlcNAc(b1-3)Gal(b1-4)GlcNAc(b1-6)]Man(a1-6)[Gal(b1-4)GlcNAc(b1-3)Gal(b1-4)GlcNAc(b1-2)Man(a1-3)]Man(b1-4)GlcNAc(b1-4)[Fuc(a1-6)]GlcNAc
# Summary of the method: as §1
# [25] = biological target: Gal(b1-4)GlcNAc(b1-3)Gal(b1-4)GlcNAc(b1-3)Gal(b1-4)GlcNAc(b1-2)Man(a1-3)[Gal(b1-4)GlcNAc(b1-3)Gal(b1-4)GlcNAc(b1-3)Gal(b1-4)GlcNAc(b1-2)Man(a1-6)]Man(b1-4)GlcNAc(b1-4)[Fuc(a1-6)]GlcNAc
# Summary of the method: as §1
# [26] = biological target: Gal(b1-4)GlcNAc(b1-3)Gal(b1-4)GlcNAc(b1-3)Gal(b1-4)GlcNAc(b1-3)Gal(b1-4)GlcNAc(b1-2)Man(a1-3)[Gal(b1-4)GlcNAc(b1-3)Gal(b1-4)GlcNAc(b1-3)Gal(b1-4)GlcNAc(b1-3)Gal(b1-4)GlcNAc(b1-2)Man(a1-6)]Man(b1-4)GlcNAc(b1-4)GlcNAc
# Summary of the method: as §1
# [27] = biological target: Gal(b1-4)GlcNAc(b1-3)Gal(b1-4)GlcNAc(b1-3)Gal(b1-4)GlcNAc(b1-3)Gal(b1-4)GlcNAc(b1-3)Gal(b1-4)GlcNAc(b1-2)Man(a1-3)[Gal(b1-4)GlcNAc(b1-3)Gal(b1-4)GlcNAc(b1-3)Gal(b1-4)GlcNAc(b1-3)Gal(b1-4)GlcNAc(b1-3)Gal(b1-4)GlcNAc(b1-2)Man(a1-6)]Man(b1-4)GlcNAc(b1-4)GlcNAc
# Summary of the method: as §1
# [28] = biological target: Gal(b1-4)GlcNAc(b1-3)Gal(b1-4)GlcNAc(b1-3)Gal(b1-4)GlcNAc(b1-3)Gal(b1-4)GlcNAc(b1-3)Gal(b1-4)GlcNAc(b1-2)Man(a1-3)[Gal(b1-4)GlcNAc(b1-3)Gal(b1-4)GlcNAc(b1-3)Gal(b1-4)GlcNAc(b1-3)Gal(b1-4)GlcNAc(b1-3)Gal(b1-4)GlcNAc(b1-2)Man(a1-6)]Man(b1-4)GlcNAc(b1-4)[Fuc(a1-6)]GlcNAc
# Summary of the method: as §1
# [29] = biological target: Gal(b1-4)GlcNAc(b1-3)Gal(b1-4)GlcNAc(b1-6)[Gal(b1-3)]GalNAc
# Summary of the method: as §1
# [30] = biological target: Gal(b1-4)GlcNAc(b1-6)[Gal(b1-3)]GalNAc
# Summary of the method: as §1
binder,measurement,setting,value
B1,glycan array binding signal (z-score),[1],6.26
same,glycan array binding signal (z-score),[2],-0.372
same,glycan array binding signal (z-score),[3],0.099
same,glycan array binding signal (z-score),[4],-0.651
same,glycan array binding signal (z-score),[5],0.127
same,glycan array binding signal (z-score),[6],3.5
same,glycan array binding signal (z-score),[7],-1.11
same,glycan array binding signal (z-score),[8],0.062
same,glycan array binding signal (z-score),[9],1.84
same,glycan array binding signal (z-score),[10],-0.506
same,glycan array binding signal (z-score),[11],-0.575
same,glycan array binding signal (z-score),[12],0.692
same,glycan array binding signal (z-score),[13],-0.432
same,glycan array binding signal (z-score),[14],1.46
same,glycan array binding signal (z-score),[15],0.011
same,glycan array binding signal (z-score),[16],0.75
same,glycan array binding signal (z-score),[17],-0.063
same,glycan array binding signal (z-score),[18],-0.088
same,glycan array binding signal (z-score),[19],-0.728
same,glycan array binding signal (z-score),[20],-0.334
same,glycan array binding signal (z-score),[21],3.03
same,glycan array binding signal (z-score),[22],0.194
same,glycan array binding signal (z-score),[23],3.16
same,glycan array binding signal (z-score),[24],3.01
same,glycan array binding signal (z-score),[25],3.73
same,glycan array binding signal (z-score),[26],3.61
same,glycan array binding signal (z-score),[27],3.36
same,glycan array binding signal (z-score),[28],3.38
same,glycan array binding signal (z-score),[29],2.1
same,glycan array binding signal (z-score),[30],0.609
